# Bioassay records deposited in PubChem by National Center for Advancing Translational Sciences (NCATS).
# Giardia kill = Small Molecules that selectively kill Giardia lamblia: qHTS | Giardia lamblia trophozoite viability | activity change, % at 7.66 µM, hits read low | 340,000 tested, 0.15% active; in the data active means activity change below about -80%; inconclusive means between about -30% and that limit;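 further: parasites exposed to compound for two days anaerobically before the ATP read; on the % scale 0 is the no-effect control and ±100 the full control effect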
#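 Media and compound were dispensed first, then trophozoites at 100 cells/well; plates sat 48 hrs at 37 deg C without oxygen before ATP luminescence reagent was added and read after 15-30 min at room temperature.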
# ATXN2 expr inh = Primary qHTS for Inhibitors of ATXN expression. HEK-293 ATXN2-luciferase reporter, luminescence, 24 h. Potency, µM (series often up to 57 µM), for inactives: at the highest dose activity change, negative = inhibition, most hits filed as inhibitors. 360,000 tested, 0.72% active; further: potency means the concentration at half of the fitted maximal effect; on the % scale 0 is the no-effect control and ±100 the full control effect; nearly all actives have a fitted effect of over 55% in size
#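 qHTS (up to 57 uM final) was run with 24 h compound exposure of reporter cells at 37 °C. Each well was multiplexed: SteadyGlo luminescence measured ATXN2-luciferase expression after a fluorogenic Gly-Phe-AFC viability readout (25 uM final).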
# HepG2 tox = qHTS for Inhibitors of TGF-b: Cytotox Counterscreen; 410,000 tested, 0.76% active; HepG2 CAGA-GFP viability, ATP luminescence, 18 h; Potency, µM (doses to about 46.1 µM), without a hit: top-dose activity change, negative = cytotoxicity, usual class: cytotoxic; further: potency means the concentration at half of the fitted maximal effect
#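 HepG2 CAGA-GFP cells (1000/well, DMEM with 1% FBS) received compound, then TGF-beta at 500 pg/mL final, and were incubated 18 hours at 37 degrees C. Viability was read by CellTiter-Glo luminescence. Media-only wells were set as complete cell-killing and DMSO as no toxicity.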
# TGFb inhibitor = qHTS for Inhibitors of TGF-b; HepG2 CAGA-GFP TGF-b/SMAD3 reporter, GFP fluorescence, 18 h; TGF-beta stimulated, 500 pg/mL final; Potency, µM (top dose mostly 46.1 µM), for inactives: top-dose activity, negative = inhibition, hits mostly inhibitors; AID 588855, 2011; 410,000 tested, 1.2% active; further: potency means the concentration at half of the fitted maximal effect; on the % scale 0 is the no-effect control and ±100 the full control effect; nearly all actives have a fitted effect of over 65% in size
#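 Per well, imaged GFP fluorescence of HEPG2 CAGA-GFP cells gives the signal; cells get compound, then TGF-beta (500 pg/mL final), 18 h at 37 degrees C; %Activity versus -TGF-beta and +DMSO controls.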
# S2 tox = Viability Counterscreen for Primary qHTS for Inhibitors of ATXN expression; S2 cells (HEK-293 line with an ATXN2-luciferase reporter) viability, CellTiter-Fluor protease fluorescence, 24 h; 400,000 tested, 0.49% active; Potency, µM (series often up to 56.7 µM), usual class: cytotoxic; further: potency means the concentration at half of the fitted maximal effect; nearly all actives have a fitted effect of over 40% in size
# uPA surface inh = qHTS for Inhibitors of Cell Surface uPA Generation. cell surface uPA generation assay, qHTS. 330,000 tested, 0.31% active. AID 540303, 2011. Potency, µM (doses to about 38.3 µM), inactives show at the highest dose activity change, negative = inhibition, hits mostly inhibitors; active means well fitted inhibition curve with a large enough effect; inconclusive means small, poorly fitted or top-dose-only effect; inactive means no such curve, though single readings can be large or run the other way; tested in mouse RAW 264.7 cells; further: potency means the concentration at half of the fitted maximal effect; on the % scale 0 is the no-effect control and ±100 the full control effect; nearly all actives have a fitted effect of over 55% in size
# * = called active by the depositor; i = inactive; ? = inconclusive; / = no result given. Only some compounds are listed: those with a hit (about 2.6% of all), similar ones and a draw of the others. Unless noted, the call rests on the fitted dose curve; in most records, active means well fitted curve in the direction sought with a large enough effect; inconclusive means small, poorly fitted or top-dose-only effect, or another doubt; inactive means no such curve, though single readings can be large; an effect the other way counts as inactive or inconclusive.
SMILES,Giardia kill,ATXN2 expr inh,HepG2 tox,TGFb inhibitor,S2 tox,uPA surface inh
CC1=CC(C)(C)Nc2ccc(OC(=O)c3ccco3)cc21,7,32µM*,-104%,-22%,?,19%
Cc1cccc2c(N3CCCC3)nc(CNS(=O)(=O)c3ccccc3Cl)nc12,/,/,/,/,i,/
CNC[C@@H]1CC[C@@H](N)[C@@H](O[C@H]2[C@H](O)[C@@H](O[C@H]3OC[C@](C)(O)[C@H](NC)[C@H]3O)[C@H](N)C[C@@H]2N)O1,/,/,/,/,i,/
CC(=O)c1ccc(N2CCN(S(=O)(=O)c3ccc4c(c3)C(Cl)(Cl)C(=O)N4)CC2)cc1,/,-3%,-93%,22µM*,i,/
Cc1c(CCNC(=O)c2ccc(Br)o2)sc2nc(-c3ccc(F)cc3)nn12,/,/,-41%,?,/,/
CSc1nc(C(=O)NCc2nc(-c3cccc(NC(=O)c4ccc(C)s4)c3)oc2C)cs1,/,/,/,/,i,/
Cc1nc2c(C(=O)NCCc3ccc(Cl)cc3)c[nH]n2c(=O)c1Cc1ccc(Cl)cc1,/,/,11µM*,?,/,/
O=C(N/N=C/c1ccc([N+](=O)[O-])o1)c1cc2ccccc2o1,-96*,/,-127%,6.3µM*,/,2.5µM*
N#CC(C#N)=C1C=CC=CN1/C(=C\c1ccccc1Cl)C(=O)c1ccccc1,14,13µM*,7.1µM*,3.2µM*,?,-11%
CCN(CC)S(=O)(=O)c1ccc2c(c1)c(=O)c(C(=O)NCc1ccccc1Cl)cn2C,/,-9%,5.6µM*,-40%,i,/
Cc1ccc(NC(=O)c2ncn(CCCN[C@H](C)c3cccc4ccccc34)n2)cc1C,-11,?,-103%,?,22µM*,?
NC(N)=Nc1nc(CSCCC(N)=NS(N)(=O)=O)cs1,/,8%,/,/,/,/
C#CCOCCOCCOCCNc1nc(N2CCN(C(=O)CCCCCCCCCCNC(=O)Cn3cc(C[C@@H](C)O)nn3)CC2)nc(N2CCN(C(=O)CCCCCCCCCCNC(=O)[C@@H]([C@H](C)CC)n3cc(CCCCCN)nn3)CC2)n1,0,20µM*,-113%,10µM*,/,?
COc1cccc(C(C)(O)c2nc(-c3cc4ccccc4o3)cs2)c1 (stereo not given),/,4%,-80%,8.9µM*,i,/
COc1ccc(CNc2oc(-c3ccc(COc4ccccc4C)o3)nc2C#N)cc1,/,-1%,14µM*,-11%,?,/
Cc1noc(C)c1S(=O)(=O)N1CCN(c2ccc(Cl)cc2)CC1,10,-9%,5µM*,-8%,i,4%
CC1CCCCN1CCCNC(=O)c1[nH]c2ccccc2c1Sc1ccc(Cl)cc1 (stereo not given),/,?,-109%,?,/,/
CCN1C(=O)c2ccccc2Sc2ccc(NC(=O)Nc3ccc(C(C)=O)cc3)cc21,/,/,-23%,?,/,/
CN(C)c1ccc(/C=C/c2ccnc3ccc(F)cc23)cc1,/,/,-31%,-3%,/,/
CCOC(=O)c1ccc(N2C(=O)c3n[nH]c(C)c3C2c2ccc(O)cc2)cc1 (stereo not given),6,44%,4%,-4%,i,/
CC(C)C[C@H](NC(=O)OCC1c2ccccc2-c2ccccc21)C(=O)O,-8,29%,-30%,-16%,i,-10%
COc1ccccc1NC(=O)CSc1nnc(NC(=O)NC2CCCCC2)s1,/,/,-17%,18µM*,/,/
Cc1cc(C)n(S(=O)(=O)c2ccccc2)n1,8,-7%,-11%,5%,i,0%
Cc1c(C(=O)Oc2cccc3cccnc23)oc2ccccc12,-14,-12%,11µM*,?,i,-1%
CCN(CC)/[N+]([O-])=N/OCOC(=O)C(C)c1ccc(CC(C)C)cc1 (stereo not given),/,/,-9%,-12%,/,/
SMILES,Giardia kill,ATXN2 expr inh,HepG2 tox,TGFb inhibitor,S2 tox,uPA surface inh
CC(=O)O[C@H]1CC[C@@]2(C)C(=CC[C@@H]3[C@@H]2CC[C@]2(C)C(C(C)=O)=CC[C@@H]32)C1,/,3%,/,/,i,/
COC(=O)C1=C(C)N(Cc2ccccc2)C(=NCc2cccc(Cl)c2)N[C@H]1c1ccccc1,1,?,-96%,?,35µM*,-14%
CN1C2=CC=CC=CC2=[N+](C)C12C([N+](=O)[O-])=CC(=[N+]([O-])[O-])C=C2[N+](=O)[O-] (stereo not given),-94*,3%,-32%,?,i,5%
CC(=O)Nc1ccc(C(=O)N2CCCC(n3cc(C(=O)NCC(C)C)nn3)C2)cc1 (stereo not given),/,/,/,/,i,/
CC(C)c1ccc2c(c1)C1(NN=C(c3ccccc3)S1)C(=O)N2 (stereo not given),-8,-14%,-91%,?,?,-9%
N=c1c2c(-c3ccccc3)c(-c3ccccc3)n(Cc3ccccc3)c2ncn1CCO,3,?,-53%,?,8.9µM*,-8%
C1=CCOCc2cc(ccc2OCCN2CCCC2)Nc2nccc(n2)-c2cccc(c2)OCC1,/,15µM*,/,/,/,/
O=C(c1ccc(COc2ccc3ccccc3c2)o1)N1N=C(C(F)F)CC1(O)C(F)F (stereo not given),29,-26%,-108%,11µM*,i,6%
CC(C)(C)C(=O)Nc1ccc(-c2cn3ccsc3n2)cc1,-97*,?,-26%,2%,i,-18%
COc1ccc2cc3cc(C(=O)Nc4ccccc4N4CCN(C)CC4)oc3nc2c1,-87*,?,10µM*,-9%,/,-7%
CN1CCCC(CNC(=O)c2cnn(-c3ncc4c(n3)-c3ccccc3CC4)c2C2CC2)C1 (stereo not given),/,/,/,/,i,/
c1ccc2c(C3=NNC(=NC4CC4)SC3)c[nH]c2c1,31,18µM*,8%,3%,i,-7%
COc1ccccc1CNC(=O)C1CCN(Cc2nc(-c3ccc(OC)c(OC)c3)oc2C)CC1,/,-2%,-2%,-4%,i,/
Cn1cc(S(=O)(=O)N2CCOCC2)cc1C(=O)Nc1cccc(C#N)c1,/,8%,-3%,-21%,i,/
Cc1nnsc1-c1onc(C)c1C(=O)Nc1cc(Cl)cc(Cl)c1,-9,/,-60%,16µM*,?,?
O=C(N/N=C/c1ccc2c(c1)OCO2)c1ccc2c(c1)OCO2,0,1%,-6%,-28%,i,2%
Cc1ccc(C#N)c(SCc2ccccc2F)n1,-7,-13%,40%,-3%,i,4%
Cc1cccc(N(CC(=O)Nc2c(C)n(C)n(-c3ccccc3)c2=O)S(C)(=O)=O)c1C,22,-1%,-5%,2.8µM*,i,2%
O=C(c1ccc(CSc2nc3ccncc3[nH]2)cc1)N1CCCCCC1,?,?,-38%,-16%,i,-15%
COc1ccc(CNC(=O)C2CCCN(c3nnc(C)c4c(C)n(-c5ccc(C)cc5)nc34)C2)cc1 (stereo not given),/,-11%,-48%,?,?,/
